Assay results from PubChem BioAssay (Tox21).
Records with an inconclusive call do not appear. Where a call stands in place of a potency, no number is given. Active and inactive are the calls of the source. The call rests on the fitted dose curve.

Each compound was assayed against Thyrotropin receptor (Homo sapiens) (UniProt P16473) (assay: qHTS assay to identify small molecule antagonists of the thyroid stimulating hormone receptor (TSHR) signaling pathway (AID 1259385; further: nearly all actives have a fitted effect of over 20% in size)). Conditions: TSHR-HEK293 cAMP HTRF, TSH-stimulated antagonist mode; series mostly up to 92.4 µM; activity change, negative = inhibition: at the top concentration.
Sequence of Thyrotropin receptor (Homo sapiens) (P16473 whole entry, looked up): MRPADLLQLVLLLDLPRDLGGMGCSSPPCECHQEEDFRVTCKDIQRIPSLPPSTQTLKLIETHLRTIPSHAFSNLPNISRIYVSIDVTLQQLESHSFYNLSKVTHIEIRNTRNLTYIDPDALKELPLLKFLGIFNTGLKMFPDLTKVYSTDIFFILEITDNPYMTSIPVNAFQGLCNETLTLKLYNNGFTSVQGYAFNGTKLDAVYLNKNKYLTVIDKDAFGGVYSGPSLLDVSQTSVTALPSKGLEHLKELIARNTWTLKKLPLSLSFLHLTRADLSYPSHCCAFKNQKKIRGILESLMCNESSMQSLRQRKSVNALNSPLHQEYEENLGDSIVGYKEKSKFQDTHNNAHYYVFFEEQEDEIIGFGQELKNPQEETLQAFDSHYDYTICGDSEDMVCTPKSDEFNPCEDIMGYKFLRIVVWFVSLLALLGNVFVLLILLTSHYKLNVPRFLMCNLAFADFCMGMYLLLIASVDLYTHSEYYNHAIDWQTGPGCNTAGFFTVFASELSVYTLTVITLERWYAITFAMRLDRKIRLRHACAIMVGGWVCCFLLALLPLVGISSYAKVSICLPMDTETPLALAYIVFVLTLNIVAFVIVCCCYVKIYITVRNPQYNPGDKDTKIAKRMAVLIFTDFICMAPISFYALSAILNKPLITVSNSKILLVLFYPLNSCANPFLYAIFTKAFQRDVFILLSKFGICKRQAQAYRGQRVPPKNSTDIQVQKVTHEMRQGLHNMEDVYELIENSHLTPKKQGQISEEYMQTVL
Source text: U.S. Tox21 Program National Center for Advancing Translational Sciences [NCATS] NIH Chemical Genomics Center [NCGC] U.S. Environmental Protection Agency [EPA] National Institutes of Environmental Health Sciences [NIEHS] National Toxicology Program [NTP] U.S. Food and Drug Administration [FDA] Tox21 Assay Overview: TSHR is the receptor for thyrotropin (thyroid stimulating hormone or TSH), a member of the glycoprotein hormone family. TSH is released by the anterior pituitary gland and is the main regulator of thyroid gland growth and development. Upon binding circulating thyrotropin, a G-protein signal cascade activates adenylyl cyclase and […] cAMP concentration is increased. cAMP is a key second messenger involved extensively in cellular signal transduction pathways associated with the majority of G-protein coupled receptors (GPCRs). The activation of these GPCRs by neurotransmitters, lipids, nucleotides, peptides and hormones results in the activation or the inhibition of plasma membrane-bound adenylate cyclase through heterotrimeric G-proteins. A cell-based TSHR assay can be used to screen chemical compounds that modulate TSHR either in agonist or antagonist mode.
Tox21 Assay Protocol Summary: TSHR-Hek293 cells were dispensed at 800 cells/4uL/well in 1536-well white plates using a Multidrop dispenser. After the assay plates were incubated at a 37C/5% CO2 incubator for 18 hrs, 23 nL of compounds dissolved in DMSO, positive controls or DMSO only was transferred to the assay plate by a pin tool, followed by 1 ul medium containing Ro20-1724. For the antagonist mode screening, 1 uL of TSH was added on the top of the cell/compound mixtures to achieve a final agonist concentration of 1.5 ng/mL. After 30 min of incubation at room temperature, 2.5 ul/well of cAMP-d2 and 2.5 ul/well of anti-cAMP-cryptate were added respectively into the assay plates using a Flying Reagent Dispenser. The plates were incubated at room temperature for 1 hr. The fluorescence intensity in the plates was measured using an Envision plate reader. Each test compound was measured at 15 concentrations and in triplicates.
`O=c1[nH]c(=O)n([C@H]2C[C@H](O)[C@@H](CO)O2)cc1Br` was tested, and the Potency was “inactive”. With `Cc1cc(C)c(C)cc1C` the Potency was “inactive”. For `O=C(O)CC(C(=O)O)C(CC(=O)O)C(=O)O` (stereo not given), the Potency was “inactive”. `O=C(O)c1cc(=O)c2c(OCC(O)COc3cccc4oc(C(=O)O)cc(=O)c34)cccc2o1` was tested, and the Potency was “inactive”. `CCCCOC(=O)COc1ccc(Cl)cc1Cl` was tested, and the Potency was “inactive”. `Cc1ccc2oc(=O)ccc2c1` was tested, and the Potency was “inactive”. `N[C@@H](Cc1cc(I)c(Oc2cc(I)c(O)c(I)c2)c(I)c1)C(=O)O` was tested, and the Potency was “inactive”. For `CC[C@H](C)C(=O)O[C@H]1C[C@@H](C)C=C2C=C[C@H](C)[C@H](CC[C@@H]3C[C@@H](O)CC(=O)O3)[C@H]21`, the Potency was “inactive”. For `CCCCCCCCCCCCCCCO`, the Potency was “inactive”. In the case of `FC(F)(F)c1ccc(Cl)c(Cl)c1`, the Potency is reported as “inactive”. `COCCCOc1ccnc(CS(=O)c2nc3ccccc3[nH]2)c1C` (stereo not given) was tested, and the Potency was “inactive”. `CCc1cccc(C)c1N` was tested, and the Potency was “inactive”. With `O=C(O)c1ccc(C(=O)O)cc1` the Potency was “inactive”. With `O=C(O)c1ccc2c(c1)C(=O)OC2=O` the Potency was “inactive”. In the case of `O=C(Oc1ccccc1)c1ccccc1`, the Potency is reported as “inactive”. With `ON=C1CCCCC1` the Potency was “inactive”. In the case of `C=C(C)C(=O)Nc1ccc(Cl)c(Cl)c1`, the Potency is reported as “inactive”. In the case of `CC1CCC2CC1C2(C)C` (stereo not given), the Potency is reported as “inactive”. With `Cc1cnc(C(=O)NCCc2ccc(S(=O)(=O)NC(=O)NC3CCCCC3)cc2)cn1` the Potency was “inactive”. For `Cc1ccc(S(N)(=O)=O)cc1`, the Potency was “inactive”. `O=C(O)CCCC[C@@H]1SC[C@@H]2NC(=O)N[C@@H]21` was tested, and the Potency was “inactive”. In the case of `CCOC(=O)NNc1nncc2ccccc12`, the “activity change, negative = inhibition” value is reported as -3.46% [at 42.5 µM] (inactive). `C[Si](O[Si](C)(C)C)O[Si](C)(C)C` was tested, and the Potency was “inactive”. In the case of `CCCCN(CCCC)CCCC`, the Potency is reported as “inactive”. For `C=C(C)C(=O)OCCOCCOCCOC(=O)C(=C)C`, the Potency was “inactive”. For `CN(C)CCC(c1ccccc1)c1ccccn1` (stereo not given), the “activity change, negative = inhibition” value was -0.983% [at 42.5 µM] (inactive). In the case of `O=C(O)c1cc(C(=O)O)cc(S(=O)(=O)O)c1`, the Potency is reported as “inactive”. In the case of `C#CCN(C)Cc1ccccc1`, the Potency is reported as “inactive”. `O=P(OC(CCl)CCl)(OC(CCl)CCl)OC(CCl)CCl` was tested, and the Potency was “inactive”. `CC(=O)CC(=O)Nc1ccccc1` was tested, and the Potency was “inactive”. With `Fc1ccc(Br)cc1` the Potency was “inactive”. With `CCCCCOC(C)=O` the Potency was “inactive”. With `CC(=O)c1ccccc1` the Potency was “inactive”. `CC(=O)CC(=O)Nc1ccccc1C` was tested, and the Potency was “inactive”. `O=C=NCCCCCCN=C=O` was tested, and the Potency was “inactive”. In the case of `C=CCOC(=O)c1ccccc1C(=O)OCC=C`, the Potency is reported as “inactive”. In the case of `CCCCC(CC)CO` (stereo not given), the Potency is reported as “inactive”. With `O=c1[nH]c(=O)n([C@H]2CCCO2)cc1F` the Potency was “inactive”. For `CC1=CC(=O)NS(=O)(=O)O1`, the Potency was “inactive”. With `CCCCCCCCC/C=C/CC1CC(=O)OC1=O` (stereo not given) the Potency was “inactive”.
